Potency data for 19 compounds are collected here from PubChem BioAssay (NCATS).

Results filed as inconclusive are left out. Activity calls are given as the source filed them. Calls come from the whole dose curve; as a rule, active = well fitted inhibition curve with a large enough effect; inconclusive = small, poorly fitted or top-dose-only effect; inactive = flat fitted curve, though single readings scatter.

Holding throughout (test): qHTS profiling for inhibitors of Plasmodium falciparum proliferation (AID 504749); note: nearly all actives have a fitted effect of over 60% in size
Conditions in all cases: P. falciparum in erythrocytes, SYBR Green DNA, 72 h; series mostly up to 28.7 µM

One test has as its system CP191. The essentials: (§1)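 Infected RBCs, 0.3% parasitemia/2.5% Hct final; cpd 72 h, 37 C, 5% CO2; lysis buffer with saponin/triton/SYBR Green I, o/n RT dark; FI 485/535; norm. to artemisinin (0.29 uM) and DMSO.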
The test system of a further test is CP192. An outline of the steps:
as §1

The next test relates to CP194. An outline of the steps: as §1
The next test has as its system CP201. The essentials: as §1
The next test has as its system CP203. The essentials: as §1
The subject of a further test is CP211. The essentials: as §1
For the next test, the system named is CP215. An outline of the steps:
as §1

The subject of a further test is CP217. An outline of the steps: as §1
For another test, the system named is CP237. The essentials: as §1
A further test relates to CP238. The essentials:
as §1
Potency is the fitted concentration of half-maximal effect.

For `NC(=O)c1cccnc1`, the Potency result in the test on CP191, with CP192, in the test with CP194, in the test on CP201, in the test on CP203 and with CP211 was “inactive” in each case. Also, the Potency result in the test on CP215, in the test on CP217, with CP237 and in the test with CP238 was “inactive” each time.

Take `CC(C)(C#N)c1cc(Cn2cncn2)cc(C(C)(C)C#N)c1`: the Potency entry with CP191, with CP192, in the test on CP194, in the test on CP201, in the test on CP203 and with CP211 was “inactive” in each case. The Potency result in the test on CP215, in the test on CP217, in the test on CP237 and in the test on CP238 was “inactive” throughout.

For `O=P(O)(O)C(O)(Cc1cccnc1)P(=O)(O)O`, the Potency result with CP191, in the test on CP192, in the test with CP194, with CP201, in the test on CP203 and in the test with CP211 was “inactive” in each case. The Potency entry with CP215, with CP217, in the test with CP237 and with CP238 was “inactive” throughout.

For `CCC(C)(C)c1ccc(CC(C)CN2C[C@@H](C)O[C@@H](C)C2)cc1` (stereo not given in full), the Potency entry in the test on CP191, with CP192, in the test with CP194, in the test on CP201, in the test on CP203 and in the test on CP211 was “inactive” throughout. Also, the Potency result with CP215, in the test on CP217 and in the test on CP238 was “inactive” throughout.

Regarding `Cc1ncc([N+](=O)[O-])n1CCO`, the Potency entry in the test on CP191, in the test with CP192, in the test with CP194, with CP201, in the test with CP203 and with CP211 was “inactive” in each case. The Potency result with CP217, in the test with CP237 and with CP238 was “inactive” each time.

With `CCn1cc(C(=O)O)c(=O)c2cc(F)c(N3CCNCC3)nc21`, the Potency entry in the test on CP191, in the test on CP192, in the test with CP194, with CP201, with CP203 and in the test with CP211 was “inactive” in each case. The Potency entry with CP215, with CP217 and with CP238 was “inactive” throughout.

Regarding `CNS(=O)(=O)Cc1ccc2[nH]cc(CCN(C)C)c2c1`, the Potency result in the test on CP191, in the test with CP192, in the test with CP194, with CP201, in the test with CP203 and in the test on CP211 was “inactive” each time. Further, the Potency result in the test on CP217, in the test with CP237 and in the test with CP238 was “inactive” throughout.

`CC(C)(Sc1cc(C(C)(C)C)c(O)c(C(C)(C)C)c1)Sc1cc(C(C)(C)C)c(O)c(C(C)(C)C)c1`: the Potency entry in the test on CP191, in the test with CP192, in the test on CP194, in the test on CP201, with CP203 and in the test on CP211 was “inactive” each time. For the same compound, the Potency entry in the test on CP215, with CP217 and in the test with CP238 was “inactive” in each case.

On to `CC1=NN(c2ccccc2)C(=O)C1`, for which the Potency result in the test on CP191, with CP192, in the test with CP194, in the test with CP201, with CP203 and in the test on CP211 was “inactive” throughout. Also, the Potency result with CP215, with CP217, with CP237 and in the test with CP238 was “inactive” throughout.

For the compound `Cc1noc(NS(=O)(=O)c2ccc(N)cc2)c1C`, the Potency result in the test with CP191, in the test on CP192, in the test on CP194, in the test with CP201, in the test with CP203 and with CP211 was “inactive” in each case. Further, the Potency result in the test on CP215, with CP217, with CP237 and with CP238 was “inactive” in each case.

Turning to `NC(=O)N1c2ccccc2CC(=O)c2ccccc21`, the Potency result in the test with CP191, in the test on CP192, with CP194, in the test with CP201, in the test on CP203 and in the test on CP211 was “inactive” in each case. For the same compound, the Potency result in the test on CP217, with CP237 and with CP238 was “inactive” in each case.

As for `CCCc1nc(C)c2c(=O)[nH]c(-c3cc(S(=O)(=O)N4CCN(CC)CC4)ccc3OCC)nn12`, the Potency result with CP191, in the test with CP192, in the test on CP194, in the test on CP201, with CP203 and in the test with CP211 was “inactive” in each case. Moreover, the Potency result with CP215, in the test with CP217 and in the test with CP238 was “inactive” each time.

With `CN(C)CCc1c[nH]c2ccc(CS(=O)(=O)N3CCCC3)cc12`, the Potency entry with CP191, with CP192, in the test on CP194, in the test on CP201, with CP203 and in the test with CP211 was “inactive” in each case. Further, the Potency result in the test with CP215, in the test on CP217, in the test with CP237 and with CP238 was “inactive” each time.

Turning to `O=S(=O)(O)CCS`, the Potency result in the test on CP191, in the test with CP192, in the test on CP194, with CP201, in the test on CP203 and in the test with CP211 was “inactive” throughout. Moreover, the Potency result in the test on CP215, with CP217, in the test on CP237 and in the test on CP238 was “inactive” throughout.

Turning to `COc1ccc2cc3[n+](cc2c1OC)CCc1cc2c(cc1-3)OCO2`, the Potency is 0.891 µM (active) in the test with CP191; 0.849 µM (active) with CP192; 2.13 µM (active) in the test with CP194; 1.69 µM (active) in the test on CP201; 1.07 µM (active) in the test with CP203; 0.757 µM (active) with CP211. Besides, the Potency in the test with CP215 was 0.953 µM (active); in the test with CP217, 1.41 µM (active); with CP237, 1.26 µM (active); in the test with CP238, 0.891 µM (active).

As for `CCOC(=O)[C@H](CCc1ccccc1)N[C@H]1CS[C@H](c2cccs2)CN(CC(=O)O)C1=O`, the Potency result with CP191, in the test with CP192, in the test on CP194, with CP201, in the test with CP203 and with CP211 was “inactive” each time. Besides, the Potency result with CP215, with CP237 and with CP238 was “inactive” in each case.

For the compound `COc1ccc(C(=O)CC(=O)c2ccc(C(C)(C)C)cc2)cc1`, the Potency entry with CP191, in the test on CP192, with CP194, with CP201, in the test on CP203 and in the test with CP211 was “inactive” in each case. The Potency result with CP217 and in the test on CP238 was “inactive” in each case.

In the case of `O=c1cc(O)c(Cl)c[nH]1`, the Potency result in the test with CP191, in the test on CP192, in the test with CP194, in the test with CP201, with CP203 and with CP211 was “inactive” throughout. The Potency result with CP215, in the test with CP217, in the test on CP237 and in the test with CP238 was “inactive” in each case.

On to `CC[C@H](NC(C)C)[C@H](O)c1ccc(O)c2[nH]c(=O)ccc12`, for which the Potency entry in the test with CP191, in the test with CP192, in the test with CP194, with CP201, in the test on CP203 and in the test on CP211 was “inactive” each time. In addition, the Potency result in the test with CP215, in the test on CP217, in the test on CP237 and in the test with CP238 was “inactive” each time.
